Compound activity from PubChem BioAssay.
LmPK inh: inhibitors of Leishmania mexicana pyruvate kinase. Q27686. purified LmPK, Kinase-Glo ATP luminescence, 1 h. Potency, µM (highest dose often 57.5 µM), most hits filed as inhibitors. 290,000 tested, 0.37% active. AID 1721
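Purified LmPK (0.1 nM) converted ADP (0.1 mM) to ATP with PEP (0.5 mM) in imidazole buffer pH 7.2 with KCl and MgCl2, 1 h at room temperature. ATP was read by Kinase-Glo luminescence; data normalized to uninhibited and no-enzyme controls.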
Tb PYK inh: blocks Trypanosoma brucei pyruvate kinase | TbPYK enzyme, Kinase-Glo Plus ATP luminescence, 45 min | Potency, µM (series often up to 76.8 µM), most hits filed as inhibitors | Q57TT1 | 410,000 tested, 0.12% active; note: nearly all actives have a fitted effect of over 50% in size
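In this concentration-response screen, enzyme-free wells defined baseline while DMSO plates tracked drift. Each reaction combined TbPYK, substrate, compound and 130 uM ADP for 45 min at room temperature. Kinase-Glo Plus luminescence gave the signal.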
RE007 growth inh: less growth of the S. pombe RE007 Vpr strain; S. pombe RE007 Vpr strain, BacTiter-Glo ATP luminescence, 24 h; Potency, µM (doses to about 92.2 µM), actives largely listed as inhibitors; 360,000 tested, 0.21% active; AID 651644; active = well fitted falling curve with a large enough effect; inconclusive = small, poorly fitted or top-dose-only effect; inactive = no such curve, though single readings can be large or run the other way; note: nearly all actives have a fitted effect of over 50% in size
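Fission yeast RE007 carrying one integrated HIV-1 vpr copy, seeded at OD 0.01 in PMG+AL medium with 23 nL pinned compound. Grown 24 h at 30 degrees; viability read by BacTiter-Glo luminescence after 5 min.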
FBPA Giardia inh: inhibitors of Giardia lamblia fructose-1,6-bisphosphate aldolase. Potency, µM (top dose mostly 59.6 µM), hits mostly inhibitors. 290,000 tested, 0.71% active. A8B2U2. purified Giardia FBPA; note: nearly all actives have a fitted effect of over 55% in size
Target sequence (A8B2U2 whole entry, looked up): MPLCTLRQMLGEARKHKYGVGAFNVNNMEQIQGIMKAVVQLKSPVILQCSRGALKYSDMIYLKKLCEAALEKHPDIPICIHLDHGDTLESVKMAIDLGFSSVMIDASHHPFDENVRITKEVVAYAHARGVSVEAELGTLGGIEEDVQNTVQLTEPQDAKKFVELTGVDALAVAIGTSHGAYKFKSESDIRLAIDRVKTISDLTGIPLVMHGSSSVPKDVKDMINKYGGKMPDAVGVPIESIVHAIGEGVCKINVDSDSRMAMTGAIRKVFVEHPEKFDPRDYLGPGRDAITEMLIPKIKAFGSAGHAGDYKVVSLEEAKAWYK
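40 nM FBPA preincubated 10 min at RT with compound (up to 57.5 uM final), then substrate plus GAPDH/TPI/NAD/arsenate coupling and diaphorase/resazurin added. Fluorescence read after 20 min at RT, 525/598 nm.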
CHX counter: counter-screen hit for Shiga toxin inhibitors, cycloheximide; cell reporter, cycloheximide protein synthesis inhibition counterscreen; max response, %; 300,000 tested, 12% active; in the data active = max response mostly above about 13%, no sharp cut-off; inactive = mostly below about 14%; note: read at 38.3 µM for the half of the compounds with a filed dose
Shiga toxin inh: inhibitors of Shiga toxin in Vero cells; Vero cells, Shiga toxin protein synthesis inhibition reporter; AID 2315; inhibition, % at 38.7 µM; 290,000 tested, 9.2% active; in the data active = inhibition mostly above about 28%, no sharp cut-off; inactive = mostly below about 43%
A number is an active result; . = inactive; ? = inconclusive; / = no result shown; [ ] = remark or other dose. This excerpt belongs to a sample that is enriched for hits. Unless noted, calls come from the whole dose curve; as a rule, active = well fitted curve in the direction sought with a large enough effect; inconclusive = small, poorly fitted or top-dose-only effect, or another doubt; inactive = no such curve, though single readings can be large; an effect the other way counts as inactive or inconclusive.

SMILES | LmPK inh | Tb PYK inh | RE007 growth inh | FBPA Giardia inh | CHX counter | Shiga toxin inh
Cc1cc(Sc2nnc(/N=C/N(C)C)s2)c2ccccc2n1 | . | . | . | . | . | .
COc1ccc2cc1Oc1cc3c(cc1OC)CC[N+](C)(C)C3Cc1ccc(cc1)Oc1c(OC)c(OC)cc3c1C(C2)[N+](C)(C)CC3 (configuration not stated) | / | . | / | / | / | /
O=C(COc1ncnc2ccccc12)c1ccc2c(c1)OCCO2 | . | . | . | . | 55.3 | 132.4
COC(=O)c1ccccc1OCC(=O)NC1CCCCC1 | . | . | . | . | 27 | 132
O=C(Nc1ccc2c(c1)OCO2)NC1CCN(Cc2ccccc2)CC1 | . | . | . | . | 36 | 41
CCN=C1NN=C(c2cc(C)n(CCc3ccccc3)c2C)CS1 | . | . | . | . | 32 | 62
COc1cc(-c2nnc(SCc3c(F)cccc3Cl)o2)cc(OC)c1OC | . | . | . | . | . | .
COc1ccc(C(=O)NNC(=S)NC(=O)C(C)(C)C)cc1 | . | . | . | ? | . | .
O=C(CN1CCCCC1)NC(=O)NC1CCCC1 | . | . | . | . | 23 | 56
O=C(COc1ncnc2cc(Cl)ccc12)c1ccc2c(c1)OCCO2 | . | . | . | . | 28.5 | 74.0
CC/C=C\C/C=C\C/C=C\C/C=C\C=C\C(O)CCCC(=O)O (configuration not stated) | / | / | / | . | / | /
COc1cc(-c2nc3cnccn3c2Nc2ccc(C(C)C)cc2)ccc1O | . | . | . | . | 29 | 73
CCOC(=O)c1c(Nc2ccc(OC)cc2)nnc(-c2ccccc2)c1-c1ccccc1 | / | . | / | / | / | /
COc1cc(N)c(Cl)cc1C(=O)OCC(=O)c1cccs1 | . | . | . | . | . | 54
COCC1CCN(Cc2nc(COc3ccccc3)no2)C1 (configuration not stated) | . | . | . | . | 15 | 31
O=C(O)c1cccc(-n2cccc2C=C2C(=O)c3ccccc3C2=O)c1 | . | . | . | . | . | .
CC(C)c1ccc(-c2nnc(SCC(=O)NC3CC3)n2C)cc1 | . | . | . | / | 13 | 37
O=C(Nc1ccc(Br)cc1)c1ccco1 | . | . | . | . | 29.8 | .
COc1cc(C=C2C(=O)c3ccccc3C2=O)cc(OC)c1 | . | . | . | . | . | .
O=C(Nc1c2c(nn1-c1ccc(F)cc1)CS(=O)C2)c1ccc2c(c1)OCO2 (configuration not stated) | . | . | . | / | . | .
O=C1NC(=O)C(=Cc2ccco2)C(=O)N1 | / | ? | . | / | / | /
CCCSc1nn2c(=O)c3ccccc3nc2s1 | 14µM | . | ? | . | 39 | 66
CN(C(=O)CCc1nc(-c2ccccc2F)no1)c1ccc(Cl)cc1 | / | . | / | / | / | /
COc1ccc(CCNC(=O)COC(=O)Cc2ccccc2)cc1 | . | . | / | . | . | .
COC(=O)c1cc(NC(=O)c2ccccc2)c(=O)oc1C | . | . | . | . | . | .
SMILES | LmPK inh | Tb PYK inh | RE007 growth inh | FBPA Giardia inh | CHX counter | Shiga toxin inh
Cc1ccccc1N(CC(=O)N/N=C/c1ccc(N(C)C)cc1)C(=O)c1ccccc1 | . | . | . | . | 33.6 | .
CC(NC(=O)CCCC1=NS(=O)(=O)c2ccccc2N1)c1ccccc1 (configuration not stated) | / | . | / | / | / | /
CC(C)CC1(C(=O)NCCN2CCOCC2)C=CCN1C(=O)c1ccccc1 (configuration not stated) | . | . | . | . | . | .
COc1cccc(CN(C)C(=O)c2ccc3c(=O)n4c(nc3c2)CCC4)c1OC | . | . | . | / | 36.5 | .
NC(=O)COC(=O)c1ccc(C(=O)C(=O)c2ccccc2)cc1 | . | . | . | . | . | .
O=C(N[C@@H](Cc1c[nH]c2ccccc12)C(=O)O)c1ccccc1Cl | . | . | . | . | . | .
Nc1nc(-c2cccnc2)nc2sc3c(c12)CCCC3 | . | . | . | . | 31 | .
C=C(C)CN=c1scc(C)n1/N=C/c1ccco1 | . | . | . | . | . | .
Cc1ccc(S(=O)(=O)NCC(=O)OC(C)C(=O)NC(=O)NC2CCCCC2)cc1C (configuration not stated) | / | . | . | / | / | /
COc1ccc(C(=O)c2sc(Nc3cc(Cl)ccc3C)nc2N)cc1OC | / | . | / | / | / | /
COc1cc(C(=O)N[C@@H](Cc2c[nH]c3ccccc23)C(=O)O)cc(OC)c1OC | . | . | . | . | 35 | 67
CCOC(=O)CC(=O)CSc1nnc2c(n1)[nH]c1ccccc12 | . | . | . | . | 20 | .
Cc1cc(Cl)ccc1NC(=O)C1CCN(c2nnc(-n3c(C)ccc3C)s2)CC1 | / | . | / | / | / | /
Nc1cc(Cl)ccc1C(=O)OCC(=O)N1CCCC1 | . | . | . | . | 17 | .
O=C(Nc1ccc(F)cc1F)c1csc(-c2cccs2)n1 | . | . | . | . | 48 | 118
Cc1ccc(NC(=O)c2ccc([N+](=O)[O-])o2)cc1C | . | . | ? | . | 41.3 | 107.9
C/C(=N\NC(=O)c1cccc([N+](=O)[O-])c1)c1cccs1 | . | . | . | . | . | 39
CCC(C)c1ccc2oc(-c3ccc(NC(=O)Cn4cnc5c(=O)n(C)c(=O)n(C)c54)cc3)nc2c1 (configuration not stated) | . | . | . | . | 58 | 154
COc1ccc(-c2cc(C(=O)Nc3cccnc3)no2)cc1OC | . | . | . | . | 32 | 60
Cc1ccc(Cl)cc1NC(=S)N1CCCCCC1 | . | . | . | / | . | .
CN(C)Cc1ccccc1-c1cc(NC2CC2)ncn1 | / | / | / | . | / | /
CCCCCCCCNC(=S)NCCN1CCCCC1 | . | . | . | ? | . | .
COC(=O)[C@H](Cc1ccccc1)NC(=O)NCCc1ccc(OC)cc1 | . | . | . | . | . | .
CC(C)CCNC(=O)Nc1ccc2c(c1)N(Cc1ccccc1)C(=O)c1ccccc1S2 | / | . | / | / | / | /
CCCNC(=O)Nc1ccc2c(c1)nc(C)n2C | . | . | . | . | . | .
SMILES | LmPK inh | Tb PYK inh | RE007 growth inh | FBPA Giardia inh | CHX counter | Shiga toxin inh
CCc1ccc(NC2=CC(=O)CC(C)(C)C2)cc1 | . | . | . | . | . | .
Oc1ccc(Nc2nc(-c3ccccc3F)nc3ccccc23)cc1 | . | . | . | . | . | .
O=c1[nH]c(N2CCCCC2)nc2ncn(Cc3ccccc3)c12 | . | . | . | . | . | .
COc1cccc(OCC(=O)N2CCN(C)CC2)c1 | . | . | . | . | 35 | 53
COCCNC(=O)C1(C)CCCN(C(=O)c2ccc(C(=O)OC)cc2)C1 (configuration not stated) | / | . | . | / | / | /
COc1cc(CC(=O)NCCCc2ccccc2)cc(OC)c1OC | . | . | . | . | . | .
COc1ccc(N2C(=O)c3ccccc3C2O)cc1 (configuration not stated) | . | . | . | . | 20 | /
COc1ccc(C(=O)O/N=C(/c2ccccc2)c2ccncc2)cc1 | . | . | . | . | 42 | 61
CCCC(=O)Nc1ccc2nc(SCc3ccc(C)cc3)sc2c1 | / | . | / | / | / | /
